The results in this text go back to PubChem BioAssay (EPA / NIEHS).

Read-out in test [1]: Tumor necrosis factor receptor superfamily member 6 (Homo sapiens) (UniProt P25445)
Put plainly: LTEA_HepaRG_FAS: Life Technologies and Expression Analysis (LTEA) Assay for Fas cell surface death receptor (FAS) using HepaRG (AID 2283447). To be noted: mRNA level, 48 h; actives raise or lower the signal. The procedure, abridged: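 FAS transcript level was measured by TaqMan qRT-PCR against three housekeeping genes after 48 h chemical exposure. Cells were HepaRG, 0.5% DMSO vehicle, with a top concentration of 100 uM and half-log dilutions over eight points, in duplicate.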

Read-out in test [2]: Fatty acid synthase (Homo sapiens) (UniProt P49327)
Put plainly: LTEA_HepaRG_FASN: Life Technologies and Expression Analysis (LTEA) Assay for Fatty Acid Synthase (FASN) using HepaRG (AID 2283448). To be noted: mRNA level, 48 h; actives raise or lower the signal. The procedure, abridged: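 FASN expression changes, up or down relative to 0.5% DMSO, were measured by qRT-PCR in human HepaRG cells after 48 h treatment with chemicals at eight concentrations (half-log steps from 100 uM).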

Read-out in test [3]: Cyclin D2 (CCND2), CCND2 (gene 894)
The experiment in a line: LTEA_HepaRG_CCND2: Life Technologies and Expression Analysis (LTEA) Assay for Cyclin D2 (CCND2) using HepaRG (AID 2283449). To be noted: mRNA level, 48 h; actives raise or lower the signal. The procedure, abridged: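 Read-out is CCND2 mRNA level measured by qRT-PCR in human HepaRG liver cells and normalised to three housekeeping genes. Chemicals were applied for 48 h at up to 100 uM, with gain or loss fitted relative to 0.5% DMSO.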

Read-out in test [4]: Cyclin Dependent Kinase Inhibitor 1A (CDKN1A), CDKN1A (gene 1026)
Put plainly: LTEA_HepaRG_CDKN1A: Life Technologies and Expression Analysis (LTEA) Assay for Cyclin Dependent Kinase Inhibitor 1A (CDKN1A) using HepaRG (AID 2283450). To be noted: mRNA level, 48 h; actives raise or lower the signal. The procedure, abridged: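 Read-out is CDKN1A mRNA by TaqMan qRT-PCR, normalized to three housekeeping genes and fitted in both directions against the DMSO baseline. Human HepaRG cells were treated 48 h with test chemicals up to 100 uM in half-log steps, 0.5% DMSO.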

Read-out in test [5]: Cyclin D1 (CCND1), CCND1 (gene 595)
The experiment in a line: LTEA_HepaRG_CCND1: Life Technologies and Expression Analysis (LTEA) Assay for Cyclin D1 (CCND1) using HepaRG (AID 2283451).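 For AC50: differentiated human HepaRG liver cells in serum-free induction medium; TaqMan qRT-PCR transcript level normalised to ACTB GAPDH and POLR2A housekeeping genes.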 To be noted: mRNA level, 48 h; actives raise or lower the signal. The procedure, abridged: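 HepaRG plated 48 h, medium switched to serum-free induction medium, chemicals added in duplicate (top 100 uM, half-log steps, 0.5% DMSO) for 48 h, cells lysed, RNA measured by TaqMan qRT-PCR.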

Read-out in test [6]: catalase (CAT), CAT (gene 847)
Put plainly: LTEA_HepaRG_CAT: Life Technologies and Expression Analysis (LTEA) Assay for catalase (CAT) using HepaRG (AID 2283452).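 For AC50: TaqMan qRT-PCR signal normalized to ACTB GAPDH and POLR2A housekeeping genes.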 To be noted: mRNA level, 48 h; actives raise or lower the signal. The procedure, abridged:
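Expression of CAT was quantified by TaqMan qRT-PCR with ACTB/GAPDH/POLR2A normalization after 48 h chemical exposure of HepaRG. Eight-point half-log series, top 100 uM, in 0.5% DMSO; gain or loss fitted against vehicle.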

Read-out in test [7]: flavin-containing dimethylaniline monooxygenases 3 (FMO3), FMO3 (gene 2328)
Put plainly: LTEA_HepaRG_FMO3: Life Technologies and Expression Analysis (LTEA) Assay for flavin-containing dimethylaniline monooxygenases 3 (FMO3) using HepaRG (AID 2283453).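 For AC50: differentiated human HepaRG liver cells in serum-free induction medium.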 To be noted: mRNA level, 48 h; actives raise or lower the signal. The procedure, abridged:
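Differentiated HepaRG cells in serum-free induction medium, exposed 48 h in duplicate to 8 half-log concentrations up to 100 uM in 0.5% DMSO. FMO3 mRNA by qRT-PCR, normalized to ACTB, GAPDH, POLR2A; bidirectional fit vs DMSO.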

Read-out in test [8]: Cytochrome P450 (CYP1A1), CYP1A1 (gene 1543)
The experiment in a line: LTEA_HepaRG_CYP1A1: Life Technologies and Expression Analysis (LTEA) Assay for Cytochrome P450 (CYP1A1) using HepaRG (AID 2283454). To be noted: mRNA level, 48 h; actives raise or lower the signal. The procedure, abridged: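 HepaRG, 48 h post-plating switched to serum-free induction medium; 8-pt conc-response (top 100 uM, half-log, 0.5% DMSO), duplicates, 48 h. Lysis in RLT, TaqMan qRT-PCR for CYP1A1; gain or loss vs DMSO.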

Read-out in test [9]: CFLAR gene, CFLAR (gene 8837)
Put plainly: LTEA_HepaRG_CFLAR: Life Technologies and Expression Analysis (LTEA) Assay for CFLAR gene using HepaRG (AID 2283455). To be noted: mRNA level, 48 h; actives raise or lower the signal. The procedure, abridged: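 HepaRG, 48 h exposure, 8-pt conc-response (100 uM top, half-log), 0.5% DMSO vehicle, duplicates. CFLAR expression by qRT-PCR; ACTB/GAPDH/POLR2A normalization; gain or loss fit vs DMSO baseline.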

Read-out in test [10]: Forkhead box O1 (FOXO1), FOXO1 (gene 2308)
The experiment in a line: LTEA_HepaRG_FOXO1: Life Technologies and Expression Analysis (LTEA) Assay for Forkhead box O1 (FOXO1) using HepaRG (AID 2283456). To be noted: mRNA level, 48 h; actives raise or lower the signal. The procedure, abridged: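 Readout is FOXO1 transcript level by multiplexed qRT-PCR against three housekeeping genes, curve-fitted in both directions relative to 0.5% DMSO vehicle. Human HepaRG cultures received chemicals for 48 h, up to 100 uM in half-log steps.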

Read-out in test [11]: growth arrest and DNA damage 45 (GADD45A), GADD45A (gene 1647)
The experiment in a line: LTEA_HepaRG_GADD45A: Life Technologies and Expression Analysis (LTEA) Assay for growth arrest and DNA damage 45 (GADD45A) using HepaRG (AID 2283458). To be noted: mRNA level, 48 h; actives raise or lower the signal. The procedure, abridged: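 Cells plated and cultured 48 h, switched to serum-free induction medium, then dosed for 48 h (100 uM top, half-log dilutions, 0.5% DMSO). RNA was isolated and transcript measured by Fluidigm qRT-PCR.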

Read-out in test [12]: Forkhead box O3 (FOXO3), FOXO3 (gene 2309)
The experiment in a line: LTEA_HepaRG_FOXO3: Life Technologies and Expression Analysis (LTEA) Assay for Forkhead box O3 (FOXO3) using HepaRG (AID 2283459). To be noted: mRNA level, 48 h; actives raise or lower the signal. The procedure, abridged: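 HepaRG, 48 h post-dose; 8 conc., half-log from 100 uM, 0.5% DMSO, duplicates; serum-free induction medium. Readout: FOXO3 mRNA, TaqMan qRT-PCR, housekeeping-normalized. Bidirectional curve fit vs DMSO baseline.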

Read-out in test [13]: ABC Transporter (ABCB1), ABCB1 (gene 5243)
The experiment in a line: LTEA_HepaRG_ABCB1: Life Technologies and Expression Analysis (LTEA) Assay for ABC Transporter (ABCB1) using HepaRG (AID 2283460). To be noted: mRNA level, 48 h; actives raise or lower the signal. The procedure, abridged: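 Expression of ABCB1 was quantified by qRT-PCR against three housekeeping genes after human HepaRG cultures received test chemicals for 48 hours. Concentrations spanned eight half-log steps topping at 100 uM in 0.5% DMSO; gain or loss of signal was fitted relative to vehicle.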

Read-out in test [14]: growth arrest and DNA damage 45 (GADD45B), GADD45B (gene 4616)
Put plainly: LTEA_HepaRG_GADD45B: Life Technologies and Expression Analysis (LTEA) Assay for growth arrest and DNA damage 45 (GADD45B) using HepaRG (AID 2283461). To be noted: mRNA level, 48 h; actives raise or lower the signal. The procedure, abridged: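 HepaRG, ~100,000 cells/well, 48 h plating; serum-free induction medium; cpd 100 uM top, half-log x8, 0.5% DMSO, duplicate, 48 h; lysis in RLT, RNA isolation, qRT-PCR; norm ACTB/GAPDH/POLR2A; bidirectional fit vs DMSO.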

Read-out in test [15]: ABC Transporter (ABCC3), ABCC3 (gene 8714)
Put plainly: LTEA_HepaRG_ABCC3: Life Technologies and Expression Analysis (LTEA) Assay for ABC Transporter (ABCC3) using HepaRG (AID 2283462). To be noted: mRNA level, 48 h; actives raise or lower the signal. The procedure, abridged:
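Human HepaRG, 48 h dosing, 8-pt half-log series from 100 uM, 0.5% DMSO vehicle, duplicates. ABCC3 mRNA by TaqMan qRT-PCR, housekeeping-normalized; bidirectional curve fit vs DMSO.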

Read-out in test [16]: ABC Transporter (ABCB11), ABCB11 (gene 8647)
Put plainly: LTEA_HepaRG_ABCB11: Life Technologies and Expression Analysis (LTEA) Assay for ABC Transporter (ABCB11) using HepaRG (AID 2283463). To be noted: mRNA level, 48 h; actives raise or lower the signal. The procedure, abridged:
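ABCB11 transcript levels are read by Fluidigm TaqMan qRT-PCR after 48 h chemical treatment of human HepaRG cells. Concentrations span 100 uM downward in half-log steps with 0.5% DMSO; gain or loss is fitted against DMSO controls.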

Read-out in test [17]: ABC Transporter (ABCC2), ABCC2 (gene 1244)
Put plainly: LTEA_HepaRG_ABCC2: Life Technologies and Expression Analysis (LTEA) Assay for ABC Transporter (ABCC2) using HepaRG (AID 2283464). To be noted: mRNA level, 48 h; actives raise or lower the signal. The procedure, abridged:
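HepaRG, 48 h post-plating; serum-free induction medium; cpd 8-pt, 100 uM top, half-log, 0.5% DMSO, duplicate, 48 h. Readout: ABCC2 mRNA by qRT-PCR, norm. ACTB/GAPDH/POLR2A. Bidirectional fit vs DMSO baseline.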

Read-out in test [18]: Broad substrate specificity ATP-binding cassette transporter ABCG2 (Homo sapiens) (UniProt Q9UNQ0)
Put plainly: LTEA_HepaRG_ABCG2: Life Technologies and Expression Analysis (LTEA) Assay for ABC Transporter (ABCG2) using HepaRG (AID 2283465). To be noted: mRNA level, 48 h; actives raise or lower the signal. The procedure, abridged: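 Read-out is ABCG2 mRNA induction or loss quantified by qRT-PCR after 48 h chemical treatment of human HepaRG cells, normalized to three housekeeping genes. Concentrations reached 100 uM top in half-log steps; fitting was bidirectional against 0.5% DMSO.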

Test [19] is described as follows: CEETOX_H295R_PROG: CeeTox H295R High-throughput Steroidogenesis Assay for Progesterone (PROG) (AID 2283442). To be noted: actives raise or lower the signal. The procedure, abridged:
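Steps: seed H295R cells and let them adhere overnight; prime 48 h with 10 uM forskolin; dose with compound in DMSO at 0.1% final for 48 h; extract medium steroids with MTBE; measure progesterone by LC-MS/MS. MTT viability was run in the same wells.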

Each structure is given as a SMILES string. Calls of active or inactive are those of the source. Rule for the calls: active = hit-call score of the fitted dose curve at least 0.9, where 1 is the maximum; inactive = score below 0.9.

Chain of Broad substrate specificity ATP-binding cassette transporter ABCG2 (Homo sapiens) (Q9UNQ0 whole entry, looked up): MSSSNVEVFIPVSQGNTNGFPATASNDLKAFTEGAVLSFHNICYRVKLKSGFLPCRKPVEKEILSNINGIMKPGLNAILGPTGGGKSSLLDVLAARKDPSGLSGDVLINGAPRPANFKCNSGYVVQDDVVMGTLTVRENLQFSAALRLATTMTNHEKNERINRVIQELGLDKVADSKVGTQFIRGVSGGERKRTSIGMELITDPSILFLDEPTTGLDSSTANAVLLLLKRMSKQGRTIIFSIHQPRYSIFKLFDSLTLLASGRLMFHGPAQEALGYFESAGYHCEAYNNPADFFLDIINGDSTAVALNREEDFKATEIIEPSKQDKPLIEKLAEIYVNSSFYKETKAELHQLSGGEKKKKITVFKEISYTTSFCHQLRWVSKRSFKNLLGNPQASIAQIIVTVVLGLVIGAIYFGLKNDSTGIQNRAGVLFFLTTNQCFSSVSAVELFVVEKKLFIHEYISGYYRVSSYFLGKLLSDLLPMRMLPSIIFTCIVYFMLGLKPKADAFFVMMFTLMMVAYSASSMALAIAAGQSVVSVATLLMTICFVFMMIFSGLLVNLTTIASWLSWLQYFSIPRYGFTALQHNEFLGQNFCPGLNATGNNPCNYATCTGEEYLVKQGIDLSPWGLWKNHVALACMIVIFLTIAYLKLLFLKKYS
Chain of Fatty acid synthase (Homo sapiens) (P49327 whole entry, looked up): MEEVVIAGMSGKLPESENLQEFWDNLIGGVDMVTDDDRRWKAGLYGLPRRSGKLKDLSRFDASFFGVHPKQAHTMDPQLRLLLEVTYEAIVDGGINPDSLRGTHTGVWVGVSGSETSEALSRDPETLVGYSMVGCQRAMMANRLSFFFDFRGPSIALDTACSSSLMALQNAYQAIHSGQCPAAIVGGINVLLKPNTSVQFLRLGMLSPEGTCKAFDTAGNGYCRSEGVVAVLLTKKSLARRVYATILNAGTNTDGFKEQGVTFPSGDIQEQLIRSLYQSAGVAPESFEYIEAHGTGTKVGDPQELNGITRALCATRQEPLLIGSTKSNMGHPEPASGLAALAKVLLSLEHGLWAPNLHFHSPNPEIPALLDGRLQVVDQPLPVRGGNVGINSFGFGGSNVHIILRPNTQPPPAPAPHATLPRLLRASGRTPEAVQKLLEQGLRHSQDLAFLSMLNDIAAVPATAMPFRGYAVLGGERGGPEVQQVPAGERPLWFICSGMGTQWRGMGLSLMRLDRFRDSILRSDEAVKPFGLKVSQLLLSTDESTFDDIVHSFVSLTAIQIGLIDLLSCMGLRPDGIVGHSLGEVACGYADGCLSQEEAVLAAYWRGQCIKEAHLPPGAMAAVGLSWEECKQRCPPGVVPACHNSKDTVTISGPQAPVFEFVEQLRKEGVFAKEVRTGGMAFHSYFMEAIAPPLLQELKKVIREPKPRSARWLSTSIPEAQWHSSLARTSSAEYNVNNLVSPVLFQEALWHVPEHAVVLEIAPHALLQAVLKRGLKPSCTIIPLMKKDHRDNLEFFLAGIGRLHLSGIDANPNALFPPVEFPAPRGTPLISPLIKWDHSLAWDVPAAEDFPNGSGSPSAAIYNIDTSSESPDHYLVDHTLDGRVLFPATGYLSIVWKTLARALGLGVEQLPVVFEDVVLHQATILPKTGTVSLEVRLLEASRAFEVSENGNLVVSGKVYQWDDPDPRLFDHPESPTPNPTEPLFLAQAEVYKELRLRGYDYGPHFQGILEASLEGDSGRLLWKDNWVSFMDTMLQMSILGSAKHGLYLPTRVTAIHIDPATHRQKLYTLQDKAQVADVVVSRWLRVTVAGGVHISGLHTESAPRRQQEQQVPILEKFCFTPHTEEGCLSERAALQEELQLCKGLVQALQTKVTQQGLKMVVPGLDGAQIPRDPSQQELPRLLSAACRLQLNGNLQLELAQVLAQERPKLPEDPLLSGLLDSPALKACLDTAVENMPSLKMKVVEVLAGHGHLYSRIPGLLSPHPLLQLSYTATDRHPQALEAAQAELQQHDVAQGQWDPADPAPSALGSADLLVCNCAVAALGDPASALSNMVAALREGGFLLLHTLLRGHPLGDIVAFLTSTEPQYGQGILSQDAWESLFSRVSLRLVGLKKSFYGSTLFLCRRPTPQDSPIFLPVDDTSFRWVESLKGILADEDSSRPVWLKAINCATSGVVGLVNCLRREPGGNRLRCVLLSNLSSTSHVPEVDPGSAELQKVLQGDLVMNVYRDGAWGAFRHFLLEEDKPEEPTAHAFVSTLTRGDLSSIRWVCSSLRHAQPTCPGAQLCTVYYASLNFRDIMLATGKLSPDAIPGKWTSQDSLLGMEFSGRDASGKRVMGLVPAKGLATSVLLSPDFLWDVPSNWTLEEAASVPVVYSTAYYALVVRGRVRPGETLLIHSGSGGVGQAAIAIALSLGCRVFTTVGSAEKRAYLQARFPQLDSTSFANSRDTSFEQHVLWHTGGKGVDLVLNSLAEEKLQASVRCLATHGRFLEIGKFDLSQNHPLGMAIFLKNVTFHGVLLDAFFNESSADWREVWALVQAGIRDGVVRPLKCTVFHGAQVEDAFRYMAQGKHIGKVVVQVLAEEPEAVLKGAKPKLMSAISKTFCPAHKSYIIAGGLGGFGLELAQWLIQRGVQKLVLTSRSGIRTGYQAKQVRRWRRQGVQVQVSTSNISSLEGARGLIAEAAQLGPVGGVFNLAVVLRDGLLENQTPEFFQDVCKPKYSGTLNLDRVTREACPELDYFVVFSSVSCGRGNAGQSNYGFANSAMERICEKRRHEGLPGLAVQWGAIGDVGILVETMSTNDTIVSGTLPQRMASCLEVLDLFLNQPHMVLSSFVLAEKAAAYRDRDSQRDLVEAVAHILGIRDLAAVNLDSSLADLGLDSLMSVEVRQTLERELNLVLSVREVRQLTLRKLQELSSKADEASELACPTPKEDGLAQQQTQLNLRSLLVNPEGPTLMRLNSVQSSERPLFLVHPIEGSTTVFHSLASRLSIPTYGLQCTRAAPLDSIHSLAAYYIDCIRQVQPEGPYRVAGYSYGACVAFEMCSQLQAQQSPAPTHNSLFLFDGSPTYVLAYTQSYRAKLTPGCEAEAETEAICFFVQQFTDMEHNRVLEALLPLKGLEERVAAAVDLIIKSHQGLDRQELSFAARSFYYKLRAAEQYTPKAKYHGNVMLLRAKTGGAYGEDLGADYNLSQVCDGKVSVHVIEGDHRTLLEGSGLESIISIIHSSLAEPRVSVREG

As for `CCCCOCCOCCO`, the compound was classed as inactive in test [1], in test [2], in test [3], in test [4], in test [5] and in test [6]. Also, the compound was called inactive in test [7], in test [9], in test [10], in test [11], in test [12] and in test [13]. Further, the call in [14], in [15], in test [16], in test [17] and in test [18] was inactive. In addition, the half-maximal activity concentration (AC50) in test [8] was 50 µM (active).
In the case of `O=C(c1ccc(OCCN2CCCCC2)cc1)c1c(-c2ccc(O)cc2)sc2cc(O)ccc12`, the compound was called inactive in test [19], in test [1], in test [2], in test [3], in test [4] and in test [8]. Further, the outcome in test [11], in test [12] and in test [18] was inactive. The AC50 in test [5] was 96.1 µM (active); in test [6] it was 50 µM (active); in test [7], 72.3 µM (active); in test [9], 65.4 µM (active); in [10], 86 µM (active); in test [13], 72.7 µM (active). The half-maximal activity concentration (AC50) is 92.8 µM (active) in [14], 50 µM (active) in test [15], 7.18 µM (active) in test [16] and 84.8 µM (active) in [17].

The term AC50 denotes the concentration at which the activity in the assay is half-maximal.
